Sampled rows, rich in hits. Any-hit rate of the full collection: about 17%.
DT40 TDP1 CPT – DT40-hTDP1 cell growth loss with CPT | chicken DT40 Tdp1-/-;hTDP1 cells + 20 nM CPT, ATP luminescence, 48 h | Potency, µM (titrated, usually from 46.2 µM), without a hit: top-dose activity change, negative = growth inhibition, hits mostly inhibitors | hit rate 12% among 420,000; further: on the % scale 0 is the no-effect control and ±100 the full control effect; nearly all actives have a fitted effect of over 55% in size
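Chicken DT40 Tdp1-/- cells stably complemented with human TDP1 were seeded at 400 cells/well in medium containing 20 nM camptothecin, exposed to pin-transferred compounds, and grown at 37 °C for at least 48 hr. Viability was read as ATP luminescence.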
HT1080-NT tox – kills 2HG-producing HT-1080-NT fibrosarcoma cells; AID 686970; hit rate 1.6% among 360,000; Potency, µM (series often up to 46.1 µM), for inactives: at the highest dose activity, negative = less viability, hits mostly cytotoxic; HT-1080-NT fibrosarcoma viability, CellTiter-Glo ATP luminescence, 48 h;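 further: NT is the 2HG producing partner of a matched IDH1 knockdown line; 0% = DMSO-treated cells and -100% = media-only wells without cells; nearly all actives have a fitted effect of over 55% in size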
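Viability of the 2HG-overproducing fibrosarcoma line after 48 hours of compound exposure at 37 degrees C was determined by luminescence with CellTiter-Glo, and concentration-effect curves were then fitted and categorized.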
DT40 TDP1 no CPT – qHTS for Inhibitors of human tyrosyl-DNA phosphodiesterase 1 (TDP1): qHTS in cells in absence of CPT; DT40 Tdp1-/- hTDP1 cells, no CPT, ATP luminescence, 48 h; Potency, µM (doses to about 46.2 µM), for inactives: at the top dose activity change, negative = growth inhibition, usual class: inhibitors; hit rate 15% among 420,000; AID 686978, 2013; further: on the % scale 0 is the no-effect control and ±100 the full control effect; nearly all actives have a fitted effect of over 55% in size
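Readout: luminescence from CellTiter-Glo after 30 min in the dark at RT. Cells: DT40 Tdp1-/- with stable hTDP1, 400/well. Exposure: compounds alone, ≥48 hr, 37 °C.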
HT1080 IDH1KD tx – toxicity to HT-1080 IDH1 knockdown cells (counter line); hit rate 2% among 360,000; Potency, µM (titrated, usually from 46.1 µM), without a hit: at the top dose activity, negative = toxicity, most hits filed as cytotoxic; HT-1080 IDH1 knockdown viability, ATP luminescence, 48 h;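 further: 0% = DMSO wells and -100% = cell-free medium wells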
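CellTiter-Glo luminescence after 48 h compound exposure at 37 degrees C of IDH1-knockdown HT-1080 cells in 5% FBS RPMI. %Activity scaled between DMSO wells and cell-free media wells, with curves fitted and assigned curve classes.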
TGFb SMAD3 inh – blocks TGF-b signaling; HepG2 CAGA-GFP TGF-b/SMAD3 reporter, GFP fluorescence, 18 h; TGF-beta stimulated, 500 pg/mL final; Potency, µM (doses to about 46.1 µM), inactives show at the highest dose activity, negative = inhibition, usual class: inhibitors; hit rate 1.2% among 410,000; further: on the % scale 0 is the no-effect control and ±100 the full control effect; nearly all actives have a fitted effect of over 65% in size
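Read-out: total well GFP (ex488/em500-530) summed from mean per-cell fluorescence. Cells: HEPG2 CAGA-GFP, 1% FBS DMEM, 18 h at 37 degrees C with 500 pg/mL final TGF-beta. Unstimulated wells served as the full-inhibition control; stimulated DMSO wells = 0%.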
HepG2 tox – kills HepG2 cells in TGF-b inhibitor counter-screen | hit rate 0.76% among 410,000 | HepG2 CAGA-GFP viability, ATP luminescence, 18 h | AID 588856 | Potency, µM (series often up to 46.1 µM), inactives show top-dose activity change, negative = cytotoxicity, actives largely listed as cytotoxic
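CellTiter-Glo luminescence gave cytotoxicity after 18 hours at 37 degrees C. The cells were HepG2 CAGA-GFP in 1% FBS DMEM, stimulated with 500 pg/mL TGF-beta after compound addition. %Activity was normalised to no-cell wells (complete cell-killing) and DMSO (no toxicity), and curves were fitted and classified.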
* = called active by the depositor; ? = inconclusive; / = no result shown. The call rests on the fitted dose curve; in most records, active means well fitted curve in the direction sought with a large enough effect; inconclusive means small, poorly fitted or top-dose-only effect, or another doubt; inactive means no such curve, though single readings can be large; an effect the other way counts as inactive or inconclusive. Potency means the concentration at half of the fitted maximal effect.

SMILES | DT40 TDP1 CPT | HT1080-NT tox | DT40 TDP1 no CPT | HT1080 IDH1KD tx | TGFb SMAD3 inh | HepG2 tox
COc1cccc(/C=C2/SC(=S)N(CCCC(=O)Nc3ccc(O)cc3)C2=O)c1 | ? | ? | ? | ? | ? | -72%
CCOC(=O)c1c(NC(=O)c2ccn(CC)n2)sc2c1CCC2 | -29% | -12% | ? | -6% | 3% | 0%
CC(=O)N1CCc2cc(S(=O)(=O)CCC(=O)NCc3ccc(Cl)cc3)ccc21 | ? | -19% | 21µM* | -13% | -8% | -10%
Cc1ccccc1NC(=O)N1CCc2c(sc3c2CCCC3)C1c1ccccc1 (configuration not stated) | ? | / | ? | / | 16% | -14%
CCCn1c(SCc2nc(-c3cc(OC)ccc3OC)no2)nnc1-c1ccc(Cl)cc1 | 13µM* | / | 15µM* | / | ? | -20%
CC(C)C(=O)Nc1nnc(S(=O)(=O)N(C)Cc2ccc(F)cc2)s1 | -21% | / | -12% | / | 2% | -3%
CCOc1cc(/C=N/NC(=O)c2cccnc2)ccc1OCC(=O)N1CCOCC1 | 7% | 6% | -17% | 21% | 11% | -3%
COc1ccc(/C=C2\SC(=S)N(CCC(=O)N3CCCCC3)C2=O)cc1 | ? | 1% | ? | 9% | 5% | -5%
CCCC[C@H](CN[C@@H](CNC)[C@H](C)CC)NCCC12CCC(CC1)C2 | 2.6µM* | ? | 3.7µM* | ? | ? | -102%
NNC(=O)COc1cccc(Oc2ccccc2)c1 | ? | -4% | 18µM* | -7% | -5% | 2%
O=C(Nc1nnc(C2=COCCO2)o1)c1cccc(C(F)(F)F)c1 | 26µM* | -14% | 15µM* | -20% | -6% | 1%
Cc1ccc(SCC(=O)Nc2cccc(-c3nc4cc(Cl)ccc4o3)c2C)cc1 | ? | / | ? | / | 2% | 7%
COc1ccc(CC(C)N2CCN(c3cccc(C(F)(F)F)c3)CC2)cc1OC (configuration not stated) | ? | ? | 26µM* | ? | -22% | -34%
COC(=O)[C@]12CCCCC=C1N(CCc1ccc(OC)c(OC)c1)C(=O)[C@H](CC(=O)N1CCC(c3ccccc3)CC1)C2 | 8.2µM* | -19% | 8.2µM* | ? | / | /
COc1ccc(NC(=O)c2oc3ccccc3c2CSC)cc1S(=O)(=O)N1CCOCC1 | 11% | 15% | -3% | 11% | 0% | 1%
CCOc1ccccc1CNC(=O)c1ccc2c(c1)sc1nc(-c3cccc(OC)c3)cn12 | 8.2µM* | / | 8.2µM* | / | -1% | -15%
O=C(c1[nH]c(C(F)(F)F)nc1-c1ccccc1)N1CCC(Cc2ccccc2)CC1 | ? | ? | ? | ? | ? | -21%
Cc1ccc(NC(=O)c2nc(S(C)(=O)=O)ncc2N(Cc2ccco2)Cc2ccco2)cc1 | 8.2µM* | / | 12µM* | / | -8% | -1%
CC1(C)Cc2ccccc2C(N/N=C/c2ccc(Cl)cc2)=N1 | ? | 12% | ? | 3% | ? | -20%
CC1=NN(c2ccc(C)cc2)C(=O)/C1=C\C=C\c1ccccc1 | 12µM* | 16% | 9.2µM* | -16% | ? | -41%
Cc1ccc(Cl)cc1NC(=O)N1CCc2cc(S(=O)(=O)N3CCC(C)CC3)ccc21 | -26% | / | -11% | / | / | -7%
COc1ccc(S(=O)(=O)N2CCC(C(=O)NCc3ccncc3)CC2)cc1 | 18% | 15% | -29% | 13% | -2% | -3%
Cc1ccc2[nH]c(O)c(N=Nc3nc4ccccc4s3)c2c1 | 10µM* | ? | 7.3µM* | -1% | -16% | -12%
O=C(Nc1ccc(Cl)c(Cl)c1)c1ccncc1 | -20% | 1% | ? | -18% | -2% | -23%
CN(C)S(=O)(=O)Nc1ccc(-c2cn3ccsc3n2)cc1 | ? | / | -23% | / | 6% | -17%
SMILES | DT40 TDP1 CPT | HT1080-NT tox | DT40 TDP1 no CPT | HT1080 IDH1KD tx | TGFb SMAD3 inh | HepG2 tox
O=C(c1cccc(S(=O)(=O)N2CCCC2)c1)N1CCCC(C(F)(F)F)C1 (configuration not stated) | -21% | 14% | -17% | 8% | -1% | -4%
Cc1ccc(Cl)c(OCCN2CCc3ccccc3C2)c1 | ? | -9% | 23µM* | -13% | -28% | -38%
CCOC(=O)c1c(C)c(C(=O)Nc2cc(F)ccc2F)c(C)n1C | 18µM* | -28% | 10µM* | ? | -21% | -12%
CCC(C)[C@H](NS(=O)(=O)c1ccc(F)cc1Br)C(=O)OC (some centres not stated) | -11% | 12% | -11% | 10% | 1% | -4%
CCCCNC(=O)C1C(c2ccc(C(F)(F)F)cc2)=Nc2ccccc2N1C(=O)c1cccc2ccccc12 (configuration not stated) | ? | -20% | ? | -18% | / | /
CCSC1=C(C#N)C2(CCCC2)C(C#N)=C(N)N1 | 7.3µM* | -4% | 16µM* | -2% | 43% | -16%
COc1cccc(N2CCN(C(=S)Nc3cc(C)cc(C)c3)CC2)c1 | 6.5µM* | -6% | 6.5µM* | -7% | 0% | 1%
CCC(=O)NC(=S)Nc1ccc(-c2nc3ccccc3s2)cc1 | -15% | ? | -24% | 21% | -18% | -6%
COCCN(Cc1ccccc1)C(=O)c1cccc(S(=O)(=O)N2CCCc3ccccc32)c1 | 13µM* | -20% | 9.2µM* | -28% | ? | -12%
Cc1ccc(Cn2c(SCc3ccc(C(=O)NCCc4ccccc4)cc3)nc3ccncc32)cc1 | 15µM* | / | 12µM* | / | ? | -25%
C/C=C(/C)C(=O)O[C@H]1CC(C)=CC(=O)[C@@]2(C)CC[C@@](O)(C(C)C)[C@H]12 | / | / | / | / | 0% | -13%
OC(c1cccc(Cl)c1)c1nc(/C=C/c2ccc(C(F)(F)F)cc2)cs1 (configuration not stated) | 23µM* | ? | ? | ? | ? | -92%
CCOc1ccc(CCNc2ncnc3onc(C)c23)cc1OCC | 2.9µM* | / | 2.1µM* | / | -23% | -21%
COc1ccc(N=C2SC(C(=O)Nc3ccc(OC)cc3)CC(=O)N2CCN2CCOCC2)cc1 (configuration not stated) | -21% | 0% | -19% | 0% | ? | 7%
CCCCCc1ccc(OCCCC[n+]2ccc(C)cc2)c(CCCCC)c1 | 1µM* | 6.5µM* | 0.46µM* | 6.5µM* | 11µM* | -97%

Bioassay records: PubChem BioAssay, National Center for Advancing Translational Sciences (NCATS)
